Compound activity from PubChem.
HUVEC tox TNFa: toxic to HUVEC cells under TNF alpha stimulation; HUVEC TNFalpha-stimulated, Hoechst cell count, imaging; cell count reduction, % at 2 µM; actives 0.17% (n = 93,000); AID 848;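 active means cell count reduction exceeding the screen mean by over 5 SD, scaled to untreated wells per plate, cut at about 78% in these data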;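 further: cells counted after 24 h of TNF alpha exposure following the 1 h pretreatment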
VCAM1 TNFa inh: reduces TNF alpha induced VCAM1 expression in HUVEC; HUVEC TNFa-induced VCAM-1 immunofluorescence, high-content imaging; inhibition, % at 2 µM; actives 0.48% (n = 95,000); AID 802;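 active means inhibition above the batch mean plus 3 SD, with images confirmed as a hit by eye, cut at about 37% in these data; inconclusive means inhibition above that limit but hit not confirmed in images; inactive means inhibition not above that limit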;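 further: 0% = TNF-stimulated DMSO wells and 100% = unstimulated control wells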
F-actin modifier: alters cytoskeleton assembly in HUVEC cells | inhibition, % at 2 µM | AID 836 | actives 0.18% (n = 91,000) | HUVEC TNFa F-actin phalloidin imaging, high content;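 active means inhibition above the batch mean plus 3 SD and confirmed as a hit by visual image inspection, cut at about 30% in these data, passing the limit was not always enough; inconclusive means above the inhibition threshold but rejected on visual inspection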
E-sel TNF inh: blocks E-selectin expression induced by TNF alpha. HUVEC TNFa-induced E-selectin immunofluorescence, high content. inhibition, % at 2 µM. actives 0.71% (n = 120,000);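 active means inhibition above the batch mean plus 3 SD, and confirmed as a hit on visual image review, cut at about 43% in these data; inconclusive means passes the inhibition cutoff but fails visual image review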;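 further: 0% = TNF-stimulated DMSO wells and 100% = unstimulated control wells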
Starred values were filed as active, the others as inactive; u = inconclusive; x = no result shown. Hits are enriched below; roughly 1% of the tested compounds scored in any of these assays.

SMILES | HUVEC tox TNFa | VCAM1 TNFa inh | F-actin modifier | E-sel TNF inh
O=C(NC1CC1)c1ccc(S(=O)(=O)NCC2CCCCC2)cc1 | 52.6 | 50.7* | 54.9* | -4.8
COCCOC(=O)c1c(C)oc2ccc(OC(=O)c3c(OC)cccc3OC)cc12 | 8.0 | -2.4 | -31.8 | -4.7
CCN(CC)c1ccc(C2C(C(=O)OCCOC)=C(C)NC3=C2C(=O)CC(C)(C)C3)cc1 (stereo unspecified) | -12.5 | 2.1 | -43.6 | 61.4*
O=C(CSc1nc2ccccc2[nH]1)N1CCN(S(=O)(=O)c2ccc(Cl)cc2)CC1 | 15.2 | -7.9 | -26.1 | 68.1*
COCCNC(=O)C(c1cccs1)N(Cc1cccs1)C(=O)Cn1nnc2ccccc21 (stereo unspecified) | -0.4 | -10.5 | 32.3* | 9.1
CN(C(=O)c1ccc(OC2CCN(CCc3ccccc3)CC2)cc1)C1CCCCC1 | x | x | x | -30.7
COc1ccc(S(=O)(=O)Nc2cc3c(C(C)=O)c(C)oc3c3ccccc23)cc1 | 41.4 | 79.5* | x | 29.3
Cc1ccc(-c2noc(CSc3ccccc3)n2)cc1 | -8.0 | 15.6 | -0.6 | -4.0
Cc1nc(-c2ccc(NC(=O)CC(C)C)cc2)cs1 | x | x | x | 2.9
Cn1nnnc1SCc1nnc(-c2ccc(Cl)cc2)o1 | -45.6 | 8.6 | 13.9 | 63.0*
CC(NC(=O)COC(=O)Cc1ccsc1)c1ccccc1 (stereo unspecified) | x | x | x | 19.8
COC(=O)CSc1nc(N)c(C#N)c(C(C)C)c1C#N | -15.8 | -12.8 | -15.6 | -1.2
N/C(CN1CCCC1=O)=N\OC(=O)c1ccccc1Cl | -15.0 | -4.8 | 8.8 | x
CCC(Sc1nc2c(c(=O)n1CC)SC(C)C2)C(=O)OC (stereo unspecified) | 9.7 | -17.7 | -16.5 | 65.4*
Cc1ccc(C)c(N(CC(=O)NC2CCCC2)C(=O)c2cc3cc4cc(C)ccc4nc3s2)c1 | 84.5* | 47.6 | 1.1 | x
CCCOc1ccc(NC(=O)C(=O)NCCCn2ccnc2)cc1 | x | x | x | 77.7*
O=C(Nc1ccc(Cl)cc1)N(Cc1cccnc1)Cc1ccco1 | -4.7 | 6.5 | -9.8 | 6.5
O=C(NC1(C(F)(F)F)NC(=O)N(C2CCCCC2)C1=O)c1cccs1 (stereo unspecified) | x | x | x | -8.9
CCOc1ccc(Nc2cc(C)nc(N3CCOCC3)n2)cc1 | -40.7 | -0.8 | -7.4 | -1.4
Cc1ccc(C(C(=O)NC(C)(C)C)N(Cc2ccco2)C(=O)CCC(=O)Nc2nccs2)cc1 (stereo unspecified) | -45.6 | 5.5 | 24.6 | 11.6
CCOC(=O)c1ccc(CC2S/C(=C(\C#N)C(C)=O)NC2=O)cc1 (stereo unspecified) | -16.3 | 10.6 | -5.7 | 4.1
Fc1ccc(Sc2cc(Cl)c(-c3ccccc3)nn2)cc1 | 10.5 | 2.6 | 7.3 | x
COc1ccc(C(=O)N[C@H](C(=O)NCC2CCCCC2)C(C)C)cc1 | -16.5 | 17.7 | -5.1 | -6.7
COC(=O)c1c(NC(=O)C2COc3ccccc3O2)sc2c1CCN(Cc1ccccc1)C2 (stereo unspecified) | x | x | x | 63.2*
COC(=O)CCC(=O)Nc1nc(-c2ccccc2)cs1 | -6.6 | -1.7 | -9.9 | 61.7*
SMILES | HUVEC tox TNFa | VCAM1 TNFa inh | F-actin modifier | E-sel TNF inh
O=C1CC(c2cc(Br)ccc2F)c2cc3c(cc2N1)CCC3 (stereo unspecified) | x | 82.5* | -40.1 | -5.4
Cc1ccc(CNc2ccc(S(=O)(=O)N3CCOCC3)cc2[N+](=O)[O-])cc1 | x | x | x | 75.8*
OCCCc1nc2n(n1)C(c1cccs1)C=C(c1ccc(Br)cc1)N2 (stereo unspecified) | -7.9 | -16.3 | -3.9 | -4.6
Cn1cc(C(=O)c2ccc(Cl)cc2)cc1-c1nc2ccccc2n1C | -17.7 | -6.6 | 3.1 | 9.4
CCCCCCCCCCn1c2c(c(=N)c3c1CCC3)CCC2 | 14.2 | 86.6* | -43.1 | x
O=[N+]([O-])c1cnccc1Nc1ccc(F)cc1 | 94.4* | 53.3* | 84.7* | 6.5
COCCCNC(=O)CN(Cc1ccc(Cl)cc1)S(C)(=O)=O | 97.4* | x | -30.9 | 6.1
CCc1ccc(NS(=O)(=O)c2cc(OC)ccc2OC)cc1 | 80.8* | 39.7 | 9.4 | x
CCC1Cc2c(nc3c4c(nc(N5CCOCC5)c(C#N)c24)NC(C)=N3)O1 (stereo unspecified) | -7.1 | -0.3 | 11.4 | 4.8
O=C(CSCC(=O)OCC(=O)c1ccc(Br)cc1)Nc1cccc2ccccc12 | -10.4 | 15.9 | 13.1 | -19.1
CNC(=O)CN(c1ccc(OC)cc1)S(=O)(=O)c1ccc(F)cc1 | -5.7 | 92.9* | -9.3 | -2.6
CN1C(=O)S/C(=C/c2ccccc2OCc2ccc(C(=O)O)cc2)C1=O | x | x | x | -13.2
COc1cc(NC(=O)c2ccc(COCC(F)(F)F)o2)cc(OC)c1OC | 21.0 | 50.4* | 6.2 | 16.0
